The values below come from the antibiotic and cytotoxicity screens of Wong et al. (2023).

Among all 39,000 compounds or so, about 3,300 (8.5%) were called active. For the sample, actives were picked, then their nearest neighbours and some compounds at random.

The test relates to HepG2. The test is described as follows: cytotoxicity call (relative viability < 0.9). As to conditions: 10 µM.
Turning to `Cc1ccc(S(=O)(=O)Nc2ccc3c(c2)CC(=O)N([C@@H](C)CO)C[C@@H](C)[C@@H](CN(C)Cc2ccncc2)O3)cc1`, the cytotoxicity call is “inactive”.
Regarding `Cc1noc(C)c1S(=O)(=O)Nc1ccc2c(c1)C(=O)N([C@H](C)CO)C[C@@H](C)[C@@H](CN(C)Cc1ccc(C(F)(F)F)cc1)OCCCC[C@@H](C)O2`, the cytotoxicity call is “inactive”.
Take `C[C@H](CO)N1C[C@H](C)[C@H](CN(C)Cc2ccc(C(F)(F)F)cc2)Oc2ccc(NC(=O)Nc3ccccc3)cc2C1=O`: the cytotoxicity call is “active”.
For `C[C@H](CO)N1C[C@H](C)[C@H](CN(C)S(=O)(=O)c2ccc3ccccc3c2)OCc2cn(nn2)CCCC1=O` the value was “inactive”.
With `COc1ccc(NC(=O)Nc2ccc3c(c2)C(=O)N([C@H](C)CO)C[C@@H](C)[C@H](CN(C)Cc2ccc(Cl)c(Cl)c2)OCCCC[C@@H](C)O3)cc1`, the cytotoxicity call was “active”.
For `CNC(=O)C[C@H]1CC[C@@H]2[C@H](COC[C@@H](O)CN2C(=O)c2ccc3c(c2)OCO3)O1` the value was “active”; for `Cc1ccc(Oc2ccc(CN)cc2)cc1`, “active”.
For the compound `O=C(CCc1cn(-c2ccc(C[C@H]3C(=O)O[C@@H](Cc4ccccc4)[C@H]4[C@@H]5C=CCCC=C5CN43)cc2)nn1)NO`, the cytotoxicity call was “inactive”.
For `N=C(N=C(N)N)NCCc1ccccc1` the value was “active”; for `COc1ccc(S(=O)(=O)N(C)C[C@@H]2Oc3c(NC(=O)c4ccncc4)cccc3C(=O)N([C@H](C)CO)C[C@H]2C)cc1`, “inactive”; for `C[C@H](CO)N1C[C@H](C)[C@@H](CN(C)CC2CCCCC2)OCCCC[C@H](C)Oc2ccc(NS(=O)(=O)c3ccc(F)cc3)cc2C1=O`, “inactive”.
Turning to `O=C(C[C@@H]1CC[C@H]2[C@@H](COC[C@@H](O)CN2C(=O)Nc2ccc(Cl)cc2)O1)NCCc1ccncc1`, the cytotoxicity call is “inactive”.
In the case of `Nc1nc(=O)c2nc(CNc3ccc(C(=O)NC(CCC(=O)O)C(=O)O)cc3)cnc2[nH]1` (centres undefined), the cytotoxicity call is “inactive”.
For `CN1CCN(C(=O)C[C@H]2CC[C@@H]3[C@H](COC[C@@H](O)CN3Cc3ccc4c(c3)OCO4)O2)CC1` the value was “inactive”; for `COc1ccc(NC(=O)Nc2ccc3c(c2)C(=O)N([C@@H](C)CO)C[C@H](C)[C@H](CN(C)Cc2ccc(C(F)(F)F)cc2)OCCCC[C@@H](C)O3)cc1`, “inactive”; for `C[C@H]1CN([C@@H](C)CO)C(=O)c2cc(NC(=O)Nc3cccc4ccccc34)ccc2O[C@@H]1CN(C)Cc1ccc2c(c1)OCO2`, “inactive”.
For the compound `COc1ccc([C@H]([C@@H](O)Cc2ccccc2)N(CC#C[C@@H](O)c2ccccc2)[C@@H](Cc2ccccc2)C(OC)OC)cc1`, the cytotoxicity call was “inactive”.
For `COc1ccc(S(=O)(=O)Nc2ccc3c(c2)C(=O)N([C@@H](C)CO)C[C@@H](C)[C@H](CN(C)S(=O)(=O)c2ccc(Cl)cc2)OCCCC[C@@H](C)O3)cc1`, the cytotoxicity call was “inactive”.
Under `C[C@H](CO)N1C[C@H](C)[C@H](CN(C)Cc2ccc(Cl)c(Cl)c2)OCCCC[C@H](C)Oc2ccc(NC(=O)c3ccccc3)cc2C1=O` stands “inactive”.
For `Cc1noc(C)c1S(=O)(=O)Nc1cccc2c1O[C@@H](CN(C)Cc1ccc3c(c1)OCO3)[C@@H](C)CN([C@H](C)CO)C2=O` the value was “inactive”.
As for `C[C@H]1CCCCO[C@@H](CN(C)C(=O)Nc2cccc3ccccc23)[C@@H](C)CN([C@@H](C)CO)C(=O)c2cc(NS(=O)(=O)c3cccs3)ccc2O1`, the cytotoxicity call was “inactive”.
Regarding `Cc1ccc(S(=O)(=O)N(C)C[C@H]2Oc3ccc(NC(=O)CCN4CCOCC4)cc3CC(=O)N([C@H](C)CO)C[C@@H]2C)cc1`, the cytotoxicity call was “inactive”.
As to `C[C@H](CO)N1C[C@H](C)[C@@H](CN(C)C(=O)NC2CCCCC2)OCCCC[C@H](C)Oc2ccc(NC(=O)CCC(F)(F)F)cc2C1=O`, the cytotoxicity call was “inactive”.
For `C[C@H]1CCCCO[C@H](CN(C)C)[C@@H](C)CN([C@@H](C)CO)C(=O)c2cc(NC(=O)Nc3cccc4ccccc34)ccc2O1` the value was “inactive”; for `Cl.NCCCCC(N)C(=O)O` (centres undefined), “inactive”.
Under `COc1ccc2c(c1)/C(=N\O)C(=O)N2` stands “inactive”; under `C[C@@H]1CCCCO[C@H](CN(C)Cc2ccc(C(=O)O)cc2)[C@@H](C)CN([C@H](C)CO)C(=O)c2cc(NS(=O)(=O)c3ccccc3)ccc2O1`, “inactive”; under `O=C(OC[C@H]1O[C@@H](OC(=O)c2cc(O)c(O)c(O)c2)[C@H](O)[C@@H](OC(=O)c2cc(O)c(O)c(O)c2)[C@@H]1O)c1cc(O)c(O)c(O)c1`, “active”.
For `Cc1noc(C)c1S(=O)(=O)Nc1ccc2c(c1)C(=O)N([C@@H](C)CO)C[C@@H](C)[C@H](CN(C)C(=O)Nc1ccccc1)OCCCC[C@@H](C)O2`, the cytotoxicity call was “inactive”.
`COc1ccc(NC(=O)Nc2ccc3c(c2)C(=O)N([C@@H](C)CO)C[C@@H](C)[C@H](CN(C)C(=O)Cc2ccccc2)OCCCC[C@@H](C)O3)cc1`: the cytotoxicity call is “inactive”.
For `C[C@@H]1CN([C@@H](C)CO)C(=O)Cc2cc(NS(=O)(=O)c3ccccc3)ccc2O[C@H]1CN(C)Cc1ccc(-c2ccccc2)cc1` the value was “inactive”; for `CC(C)N1C[C@H](C)[C@@H](CN(C)Cc2ccccc2Cl)Oc2c(NC(=O)c3ccncc3)cccc2C1=O`, “inactive”; for `C[C@@H]1CCCCO[C@H](CN(C)CC2CCCCC2)[C@@H](C)CN([C@H](C)CO)C(=O)c2cc(NC(=O)CCC(F)(F)F)ccc2O1`, “inactive”.
Under `C[C@@H]1CN([C@H](C)CO)C(=O)c2cc(NS(=O)(=O)c3ccc(F)cc3)ccc2O[C@@H]1CN(C)S(=O)(=O)c1cccs1` stands “inactive”; under `C[C@@H]1CCCCO[C@@H](CN(C)S(=O)(=O)c2ccc(Cl)cc2)[C@@H](C)CN([C@@H](C)CO)C(=O)c2cc(NS(=O)(=O)c3cccs3)ccc2O1`, “inactive”; under `COc1cccc(CN(C)C[C@@H]2OCc3ccccc3-c3c(n(C)c4ccccc34)C(=O)N([C@H](C)CO)C[C@@H]2C)c1`, “inactive”.
Under `Cc1ccc(S(=O)(=O)N(C)C[C@H]2Oc3ncc(C#CCC(C)C)cc3C(=O)N([C@@H](C)CO)C[C@@H]2C)cc1` stands “inactive”; under `C[C@@H]1CN([C@@H](C)CO)C(=O)c2cccc(NC(=O)CCCCCC(=O)Nc3ccccc3N)c2O[C@@H]1CN(C)Cc1ccc(Oc2ccccc2)cc1`, “active”.
With `C[C@@H]1CN([C@H](C)CO)C(=O)Cc2cc(NC(=O)Cc3ccccc3)ccc2O[C@H]1CN(C)Cc1ccc(-c2ccccc2)cc1`, the cytotoxicity call is “inactive”.
For `O=c1[nH]c(=O)n([C@H]2C[C@H](O)[C@@H](CO)O2)cc1C(F)(F)F` the value was “active”; for `Cc1noc(C)c1S(=O)(=O)N(C)C[C@H]1OCCCC[C@H](C)Oc2ccc(N(C)C)cc2C(=O)N([C@H](C)CO)C[C@@H]1C`, “inactive”.
Consider `COc1ccc(S(=O)(=O)N(C)C[C@H]2Oc3ccc(NS(=O)(=O)c4ccc(F)cc4)cc3CC(=O)N([C@H](C)CO)C[C@H]2C)cc1`, for which the cytotoxicity call is “inactive”.
Under `CO[C@@H]1CN(C)C(=O)c2ccc(NS(C)(=O)=O)cc2OC[C@@H](C)N(C(=O)c2ccc3c(c2)OCO3)C[C@@H]1C` stands “inactive”.
`C[C@@H]1CN([C@H](C)CO)C(=O)c2cc(NC(=O)Nc3cccc4ccccc34)ccc2O[C@@H](C)CCCCO[C@@H]1CN(C)C(=O)NC1CCCCC1`: the cytotoxicity call is “inactive”.
In the case of `C[C@@H]1CN([C@@H](C)CO)C(=O)c2cc(NS(=O)(=O)c3cccs3)ccc2O[C@@H]1CN(C)Cc1ccc(-c2ccccc2)cc1`, the cytotoxicity call is “inactive”.
For the compound `C[C@@H]1CCCCO[C@@H](CN(C)Cc2ccc(C(F)(F)F)cc2)[C@@H](C)CN([C@H](C)CO)C(=O)c2cc(N(C)C)ccc2O1`, the cytotoxicity call is “inactive”.
Take `NNC(=O)c1ccc2c(=O)[nH][nH]c(=O)c2c1`: the cytotoxicity call was “inactive”.
Regarding `C[C@H]1CN([C@@H](C)CO)C(=O)c2cc(NS(=O)(=O)c3ccccc3)ccc2O[C@H]1CN(C)Cc1ccc(Oc2ccccc2)cc1`, the cytotoxicity call was “inactive”.
On to `C[C@@H]1CN([C@H](C)CO)C(=O)c2cc(NS(=O)(=O)c3ccc(Cl)cc3)ccc2O[C@H]1CN(C)Cc1ccc(Oc2ccccc2)cc1`, for which the cytotoxicity call was “active”.
Consider `Cn1c(=O)c(F)c(Nc2ccc(I)cc2F)c2c(=O)n(C[C@@H](O)CO)cnc21`, for which the cytotoxicity call is “active”.
Under `CCCCNC(=O)N1C[C@@H]2[C@H](CN)[C@@H]2C1` stands “inactive”.
Consider `COc1ccc(NC(=O)N(C)C[C@@H]2OCCCC[C@H](C)Oc3ccc(NS(=O)(=O)c4ccccc4)cc3C(=O)N([C@H](C)CO)C[C@H]2C)cc1`, for which the cytotoxicity call is “inactive”.
Regarding `COc1ccc2[nH]c(=O)[nH]c(=O)c2c1`, the cytotoxicity call is “active”.
As for `C=CC[C@@H](CC(=O)N(CCO)Cc1ccccc1)C(=O)N[C@H](COC(=O)[C@@H](CC=C)CC(=O)OC(C)(C)C)Cc1c[nH]c2ccccc12`, the cytotoxicity call was “inactive”.
`COc1ccc(NC(=O)N(C)C[C@@H]2OCCCC[C@H](C)Oc3ccc(NS(=O)(=O)c4ccc(OC)cc4)cc3C(=O)N([C@H](C)CO)C[C@H]2C)cc1`: the cytotoxicity call is “inactive”.
Regarding `C[C@@H]1CN([C@@H](C)CO)C(=O)Cc2cc(NC(=O)c3ccncc3)ccc2O[C@H]1CN(C)S(=O)(=O)c1cccs1`, the cytotoxicity call is “inactive”.
For the compound `C[C@H](CO)N1C[C@H](C)[C@@H](CN(C)S(=O)(=O)c2ccccc2)OCCCC[C@H](C)Oc2ccc(NC(=O)CCC(F)(F)F)cc2C1=O`, the cytotoxicity call was “inactive”.
In the case of `O=c1[nH]c(=O)n(C2CC(O)C(CO)O2)cc1C(F)(F)F` (centres undefined), the cytotoxicity call was “inactive”.
For `COc1ccc2nc(Cl)sc2c1` the value was “inactive”; for `C[C@@H]1CCCCO[C@H](CN(C)C(=O)C2CCCCC2)[C@@H](C)CN([C@H](C)CO)C(=O)c2cc(NC(=O)Nc3ccc(F)cc3)ccc2O1`, “inactive”.
Take `C[C@@H]1CCCCO[C@@H](CN(C)C(=O)c2ccccc2)[C@H](C)CN([C@@H](C)CO)C(=O)c2cc(NC(=O)Cc3ccccc3)ccc2O1`: the cytotoxicity call was “inactive”.
Consider `COc1ccccc1S(=O)(=O)N(C)C[C@@H]1Oc2c(NC(=O)Nc3cccc4ccccc34)cccc2C(=O)N([C@@H](C)CO)C[C@H]1C`, for which the cytotoxicity call is “inactive”.
`COc1ccc(S(=O)(=O)N(C)C[C@@H]2OCCCC[C@@H](C)Oc3ccc(NC(=O)Nc4ccc(F)cc4)cc3C(=O)N([C@@H](C)CO)C[C@@H]2C)cc1`: the cytotoxicity call was “inactive”.
Regarding `C[C@@H]1CN([C@@H](C)CO)C(=O)c2cccc(NS(=O)(=O)c3ccc(Cl)cc3)c2O[C@@H]1CN(C)Cc1ccc(-c2ccccc2)cc1`, the cytotoxicity call was “active”.
For `C[C@@H]1CN([C@@H](C)CO)C(=O)Cc2cc(NC(=O)Nc3ccc4c(c3)OCO4)ccc2O[C@H]1CN(C)Cc1ccc(Oc2ccccc2)cc1` the value was “inactive”.
